Screens: PubChem, National Center for Advancing Translational Sciences (NCATS)
Sampled rows, rich in hits. Any-hit rate of the full collection: about 17%.
DT40 TDP1 no CPT = qHTS for Inhibitors of human tyrosyl-DNA phosphodiesterase 1 (TDP1): qHTS in cells in absence of CPT | DT40 Tdp1-/- hTDP1 cells, no CPT, ATP luminescence, 48 h | AID 686978, 2013 | Potency, µM (series often up to 46.2 µM), for inactives: at the top dose activity change, negative = growth inhibition, hits mostly inhibitors | 420,000 tested, 15% active; also: % is scaled to controls: 0 for no effect and ±100 for the full control effect; nearly all actives have a fitted effect of over 55% in size
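Cells were dispensed at 400 per well, compounds added by pin tool, plates incubated ≥48 hr at 37 °C, then CellTiter-Glo added for 30 min at room temperature before luminescence reading. Line: DT40 Tdp1-/- complemented with hTDP1; camptothecin omitted.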
ClpP mod = qHTS Assay for Activators of ClpP | ATP-dependent Clp protease proteolytic subunit (Bacillus subtilis (strain 168)), P80244 | purified B. subtilis ClpP, FRET peptide cleavage, 20 min | Potency, µM (titrated, usually from 57.5 µM), for inactives: top-dose activity change, negative = active | 340,000 tested, 1.9% active | AID 651965, 2013; active = well fitted falling curve with a large enough effect; inconclusive = small, poorly fitted or top-dose-only effect; inactive = no such curve, though single readings can be large or run the other way; also: the source files actives as falling curves though it sought activators and does not explain the sign; nearly all actives have a fitted effect of over 65% in size
Target sequence (P80244 whole entry, looked up): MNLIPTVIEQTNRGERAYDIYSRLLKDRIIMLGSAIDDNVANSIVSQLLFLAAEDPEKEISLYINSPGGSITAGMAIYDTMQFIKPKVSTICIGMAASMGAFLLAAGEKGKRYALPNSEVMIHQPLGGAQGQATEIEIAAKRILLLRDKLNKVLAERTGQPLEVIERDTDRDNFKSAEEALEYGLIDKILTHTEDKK
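ClpP 10 microg/mL final, pH 8 Tris/KCl buffer with BSA, glycerol, Tween-20; compound pinned in; FRET-FV substrate; RT 20 min; Ex320/Em430; ΔFRET vs ADEP 5.8 microM, DMSO, no enzyme.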
TDP1 cell CPT = growth inhibition of DT40 Tdp1-/-;hTDP1 cells with camptothecin (screen for TDP1 inhibitors) | AID 686979 | chicken DT40 Tdp1-/-;hTDP1 cells + 20 nM CPT, ATP luminescence, 48 h | Potency, µM (top dose mostly 46.2 µM), for inactives: top-dose activity change, negative = growth inhibition, actives largely listed as inhibitors | 420,000 tested, 12% active; also: % is scaled to controls: 0 for no effect and ±100 for the full control effect; nearly all actives have a fitted effect of over 55% in size
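Chicken DT40 Tdp1-/- cells complemented with human TDP1, 400 cells/well, exposed to compounds plus 20 nM camptothecin for at least 48 h at 37 C; viability read as ATP content by CellTiter-Glo luminescence.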
TDP1 block = blocks human tyrosyl-DNA phosphodiesterase 1 | recombinant TDP1, AlphaScreen DNA substrate cleavage | Potency, µM (highest dose often 130 µM), for inactives: at the top dose activity change, negative = inhibition, most hits filed as inhibitors | 350,000 tested, 0.28% active | AID 485290 | Q9NUW8; also: % is scaled to controls: 0 for no effect and ±100 for the full control effect; nearly all actives have a fitted effect of over 40% in size
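Enzyme-compound mixtures sat 15 min at room temperature, followed by a 5 min reaction with 15 nM final substrate and 10 min with AlphaScreen beads. Recombinant human Tdp1 was used at 1 nM final.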
The depositor's hits bear a star; u = inconclusive; x = no result given; [ ] = remark or other dose. Unless noted, calls follow the shape of the dose curve; as a rule, active = well fitted curve in the direction sought with a large enough effect; inconclusive = small, poorly fitted or top-dose-only effect, or another doubt; inactive = no such curve, though single readings can be large; an effect the other way counts as inactive or inconclusive. Potency is read from the fitted curve at half-maximal effect.

SMILES	DT40 TDP1 no CPT	ClpP mod	TDP1 cell CPT	TDP1 block
CCCNC(=O)c1ccc2nc(-c3ccccc3)c(-c3ccccc3)nc2c1	23µM*	28µM*	u	0%
C(=N/Nc1nc(-c2ccccc2)cc(-c2ccccc2)n1)/c1cccnc1	16µM*	-10%	u	-3%
Clc1cccc(Cl)c1C[n+]1ccc2ccccc2c1	1.5µM*	-13%	1.6µM*	x
Clc1cccc(Cl)c1COc1ccccc1CNn1cnnc1	u	0%	u	6%
O=C(CCC(=O)c1cccs1)NCc1cccc(C(F)(F)F)c1	3%	1%	-7%	x
CCN(c1ccccc1)S(=O)(=O)c1ccc(C(=O)Nc2ccncc2)cc1	21µM*	-20%	23µM*	0%
CC(C)CC1(C(=O)O)C=CCN1C(=O)c1ccccc1 (configuration not stated)	x	x	x	4%
Cc1cc(C)cc(NC(=S)NCc2ccc3[nH]c4c(c3c2)CCCC4)c1	16µM*	-8%	u	11%
Cc1noc(C)c1C(=O)N1CCC2(CC1)CCN(c1ncccn1)CC2	-16%	x	-27%	x
O=C(OCc1csc(-c2ccccc2)n1)c1ccccc1O	5%	x	16%	-5%
CCn1cc(C(=O)O)c(=O)c2cc(F)c(N3CCN(C(=S)Nc4ccccc4OC)CC3)cc21	u	-23%	-18%	x
CCCCC(=O)Nc1c2c(nn1-c1cccc(C)c1C)CS(=O)(=O)C2	14%	2%	3%	x
CN(CC(=O)Nc1ccc(Cl)c(C(F)(F)F)c1)C(=O)c1ccc(N2CCOCC2)c([N+](=O)[O-])c1	26µM*	x	23µM*	x
CC(=O)OC[C@@H]1CN(Cc2ccccc2)C[C@H](n2cnc3c(NC(C)C)ncnc32)O1	u	0%	-9%	x
CCOC(=O)C1=C(c2ccccc2)NC(SC)=C(C#N)C1c1ccco1 (configuration not stated)	21µM*	-2%	18µM*	1%
COc1ccc(Cn2ccnc2SCC(=O)Nc2ccccc2F)cc1	-12%	0%	-16%	9%
COc1ccc(CCNC(=O)C(=O)NCC(c2cccs2)S(=O)(=O)c2ccccc2)cc1 (configuration not stated)	u	-2%	u	x
Cc1ccc(S(=O)(=O)N2CCC(CN3C(=O)c4cccc5cccc(c45)C3=O)CC2)cc1	u	25µM*	u	4%
O=C(NCCc1ccc(F)cc1)C(=O)NCC(c1cccs1)S(=O)(=O)c1ccccc1 (configuration not stated)	u	2%	u	7%
COc1ccc(C#Cc2ccc3c(c2)O[C@@H](CN(C)C(=O)Nc2cccc(OC)c2)[C@H](C)CN([C@@H](C)CO)S3(=O)=O)cc1	18µM*	4%	-24%	x
COc1ccccc1NC(=O)c1nc(SCc2ccccc2F)ncc1Cl	-7%	-4%	u	x
CCOC(=O)C1=C(C)NC(C)=C(C(=O)OCC)C1c1ccc(OC)cc1	23µM*	-24%	15µM*	0%
Cc1ccc(-c2cc(C(F)(F)F)n3nc(C(=O)Nc4ccc(Cl)c(C(F)(F)F)c4)cc3n2)cc1	0%	-2%	-8%	3%
COc1ccc(C2(C)NC(=O)N(CC(=O)NCC(=O)Nc3ccc(F)c(F)c3F)C2=O)cc1OC (configuration not stated)	-16%	x	1%	1%
CC(C)CC(C)NNC(=O)c1cc2ccccc2[nH]1 (configuration not stated)	5%	-13%	6%	5%
SMILES	DT40 TDP1 no CPT	ClpP mod	TDP1 cell CPT	TDP1 block
Cc1cccc2nc(-c3cccnc3)c(NCCC(C)C)n12	16µM*	-2%	9.2µM*	-1%
S=c1[nH]ncn1/N=C/c1cccs1	24%	0%	14%	u
O=C(c1cccc2ccccc12)C1CCCN(C(=O)c2ccc(N3CCOCC3)cc2)C1 (configuration not stated)	23µM*	x	u	6%
COc1cc(/C=C/C(=O)O)cc(OC)c1O	6%	-19%	5%	x
CCCCn1c(=N)n(CC(=O)c2ccc(Br)s2)c2ccccc21	4.1µM*	1%	5.2µM*	1%
O=C(CSc1nnc(-c2ccc(Br)cc2)n1C1CCCCC1)N1CCCC1	23µM*	0%	u	-1%[56.1 µM]
CCN(CC)CCNc1oc(-c2ccccc2)nc1S(=O)(=O)c1ccccc1	u	-10%	u	4%
COc1ccc(CCNC(=S)Nc2cc(C)cc(C)c2)cc1	23µM*	-5%	u	6%
COc1ccc(NC2=C(c3ccccc3)C(=O)c3ccccc32)cc1Cl	u	-2%	u	2%
Cc1cc2ccccn2c1C(=O)c1ccc([N+](=O)[O-])o1	18µM*	1%	23µM*	10%
Clc1ccc2c(NCc3ccccn3)ncnc2c1	u	-8%	u	9%
CC(C)N(Cc1nc(-c2ccc3c(c2)OCO3)no1)Cc1nccn1C	u	-2%	-27%	x
CCC(CC)C(C(=O)NCc1ccccc1)N1CCN(CCN2CCOCC2)CC1 (configuration not stated)	2%	2%	-10%	x
Cc1ccc(S(=O)(=O)Nc2ccc(NC(=O)Nc3cccc(C(F)(F)F)c3)cc2)cc1	u	2%	18µM*	1%
COc1ccc(Nc2nc(-c3ccc(OC)cc3)c(CCC(=O)O)s2)cc1	-27%	x	8%	4%
CC(C)=CCC/C(C)=C/CO/N=C1/C[C@@H](O)[C@@H](O)[C@@H]2[C@@H]3C(=O)N([C@@H](C)c4ccccc4)C(=O)[C@H]3CC[C@H]12	x	x	x	4%[21 µM]
CCCC/C=C/[C@H](c1ccccc1)[C@H](CO)Cc1cccnc1	16µM*	-3%	u	-1%
COc1ccc(-n2ccnc(NCCc3ccccc3)c2=O)cc1OC	21µM*	-10%	u	8%
